{
  "source": "the emibetuzumab library of Makowski et al. (2022)",
  "parents": {"B1": {"name": "VH:VL chains; a variant is named by its letters at X, in order (parent)", "chain 1": "QVQLVQSGAEVKKPGASVKVSCKASGYTFTDYXMHWVRQAPGQGLEWMGXVNPNXXXTTYNQKFEGRVTMTTDTSTSTAYMELRSLRSDDTAVYYCARXNXLDXWGQGTTVTVSS", "chain 2": "DIQMTQSPSSLSASVGDRVTITCSVSSSVSSIYLHWYQQKPGKAPKLLIYSTSNLASGVPSRFSGSGSGTDFTLTISSLQPEDFATYYCQVYSGYPLTFGGGTKVEIK"}},
  "note": "The other results are listed elsewhere or left out. The hit rate among all sequences tested is not known here.",
  "data": [
    {"variants_of": "B1", "test": "yeast display scFab, FACS + sequencing", "settings": "with MET", "in_short": "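For FACS, yeast displaying a heavy-chain CDR mutant scFab library were labelled with 1 nM HGFR-Fc and anti-Myc (PBSB, 1% milk, 3 h, room temperature), and the top 50% antigen-positive cells were gated. Input and round-3 sorted populations were deep sequenced in two replicates. The binding call was positive for sequences occurring in both antigen-positive samples and negative for sequences occurring only in input.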", "values": [
      {"variant": "YRGRGFVA", "antigen binding call": "binds"},
      {"variant": "YRGKGFVV", "antigen binding call": "binds"},
      {"variant": "YRGKGFVA", "antigen binding call": "binds"},
      {"variant": "SRGRGFVA", "antigen binding call": "no binding"},
      {"variant": "FRGRGFVA", "antigen binding call": "no binding"},
      {"variant": "YRGRGFLV", "antigen binding call": "binds"},
      {"variant": "VTTKSAVA", "antigen binding call": "no binding"},
      {"variant": "DRRKAFSA", "antigen binding call": "no binding"},
      {"variant": "VEEEGDAA", "antigen binding call": "no binding"},
      {"variant": "VAGGDDVA", "antigen binding call": "no binding"},
      {"variant": "VEGTGDWD", "antigen binding call": "no binding"},
      {"variant": "VRGKAFVV", "antigen binding call": "no binding"},
      {"variant": "VRAGADVV", "antigen binding call": "no binding"},
      {"variant": "VRARGFVV", "antigen binding call": "binds"},
      {"variant": "VRGRGFVV", "antigen binding call": "binds"},
      {"variant": "YRGKGYVV", "antigen binding call": "binds"},
      {"variant": "VATKGFVV", "antigen binding call": "no binding"},
      {"variant": "YRGRGFVV", "antigen binding call": "binds"},
      {"variant": "FEKEADAF", "antigen binding call": "no binding"},
      {"variant": "ATTGSASF", "antigen binding call": "no binding"},
      {"variant": "DAETAAAA", "antigen binding call": "no binding"},
      {"variant": "SRGRGAWA", "antigen binding call": "binds"},
      {"variant": "STGTGSGA", "antigen binding call": "no binding"},
      {"variant": "DAGRGAVS", "antigen binding call": "no binding"},
      {"variant": "SRGRGAWS", "antigen binding call": "binds"},
      {"variant": "SRGRGVGA", "antigen binding call": "no binding"},
      {"variant": "SRGRGSGA", "antigen binding call": "binds"},
      {"variant": "SRGRDAWA", "antigen binding call": "no binding"},
      {"variant": "SRGRGAVS", "antigen binding call": "binds"},
      {"variant": "VETGNDLV", "antigen binding call": "no binding"},
      {"variant": "STGTGYVF", "antigen binding call": "no binding"},
      {"variant": "AAKEGALV", "antigen binding call": "no binding"},
      {"variant": "AKGRADVY", "antigen binding call": "no binding"},
      {"variant": "YARETAGV", "antigen binding call": "no binding"},
      {"variant": "DRAGDDGD", "antigen binding call": "no binding"},
      {"variant": "DRRGDDGA", "antigen binding call": "no binding"},
      {"variant": "YRRGDDGD", "antigen binding call": "binds"},
      {"variant": "YRGRDDGD", "antigen binding call": "binds"},
      {"variant": "YKRGDDLV", "antigen binding call": "no binding"},
      {"variant": "YKRGDDGD", "antigen binding call": "binds"},
      {"variant": "DRGRDDVD", "antigen binding call": "no binding"},
      {"variant": "YTEGDDGD", "antigen binding call": "no binding"},
      {"variant": "VRGRDDGV", "antigen binding call": "no binding"},
      {"variant": "AEGGTDVV", "antigen binding call": "no binding"},
      {"variant": "SREAADAV", "antigen binding call": "no binding"},
      {"variant": "VKATAVAV", "antigen binding call": "no binding"},
      {"variant": "VKERGDAV", "antigen binding call": "no binding"},
      {"variant": "VKAGGAGS chain 1 G44D", "antigen binding call": "no binding"},
      {"variant": "VGARNSGV", "antigen binding call": "no binding"},
      {"variant": "VAARGFGS", "antigen binding call": "no binding"},
      {"variant": "VKARGSGV", "antigen binding call": "binds"},
      {"variant": "VKTGGSWV", "antigen binding call": "no binding"},
      {"variant": "VKGRADGV", "antigen binding call": "no binding"},
      {"variant": "VEGGGSGV", "antigen binding call": "no binding"},
      {"variant": "VKARGAGS", "antigen binding call": "binds"},
      {"variant": "VKTGGAVV", "antigen binding call": "binds"},
      {"variant": "VKEGGAVV", "antigen binding call": "no binding"},
      {"variant": "VKGRSDGV", "antigen binding call": "binds"},
      {"variant": "SKGRSDGV", "antigen binding call": "no binding"},
      {"variant": "SEGTGSSV", "antigen binding call": "no binding"},
      {"variant": "DGGKNAGV", "antigen binding call": "no binding"},
      {"variant": "DTGTGDAA", "antigen binding call": "no binding"},
      {"variant": "YKTKSDGV", "antigen binding call": "no binding"},
      {"variant": "YKGEGDGV", "antigen binding call": "no binding"},
      {"variant": "YKTGGAGV", "antigen binding call": "binds"},
      {"variant": "YKTGDDGV", "antigen binding call": "no binding"},
      {"variant": "YKKRGAGV", "antigen binding call": "binds"},
      {"variant": "YEKETAGV", "antigen binding call": "no binding"},
      {"variant": "DKAGGAGV", "antigen binding call": "no binding"},
      {"variant": "YKTGGDGV", "antigen binding call": "no binding"},
      {"variant": "YKARGAGV", "antigen binding call": "binds"},
      {"variant": "VKARSAGV", "antigen binding call": "no binding"},
      {"variant": "VKARGAGV", "antigen binding call": "binds"},
      {"variant": "VKGESAGV", "antigen binding call": "no binding"},
      {"variant": "FEAESYGV", "antigen binding call": "no binding"},
      {"variant": "FKATTSGA", "antigen binding call": "no binding"},
      {"variant": "FKAGSSGV", "antigen binding call": "no binding"},
      {"variant": "FKARGSGV", "antigen binding call": "binds"},
      {"variant": "VAGTDAGA", "antigen binding call": "no binding"},
      {"variant": "SRKGGDAA", "antigen binding call": "no binding"},
      {"variant": "YRRGSFAA", "antigen binding call": "binds"},
      {"variant": "YRRRGVAA", "antigen binding call": "binds"},
      {"variant": "YRRRGYAA", "antigen binding call": "binds"},
      {"variant": "SREGGFAA", "antigen binding call": "no binding"},
      {"variant": "YRRRGDAA", "antigen binding call": "binds"},
      {"variant": "VGGGASGV", "antigen binding call": "no binding"},
      {"variant": "FTGRAYGF", "antigen binding call": "no binding"},
      {"variant": "VAGRSDLV chain 1 R67H", "antigen binding call": "no binding"},
      {"variant": "DAKEGAGD", "antigen binding call": "no binding"},
      {"variant": "VTGEDDWD", "antigen binding call": "no binding"},
      {"variant": "VGGGNAGD", "antigen binding call": "no binding"},
      {"variant": "YRRRGYVA", "antigen binding call": "binds"},
      {"variant": "YRRRGFAA", "antigen binding call": "binds"},
      {"variant": "YRRRGAVA", "antigen binding call": "binds"},
      {"variant": "YREGGFAA", "antigen binding call": "no binding"},
      {"variant": "YRRRGAAA", "antigen binding call": "binds"},
      {"variant": "VRAGADVY", "antigen binding call": "no binding"},
      {"variant": "YGETGDSV", "antigen binding call": "no binding"},
      {"variant": "FTETGFGA", "antigen binding call": "no binding"},
      {"variant": "YRRRGFVA", "antigen binding call": "binds"},
      {"variant": "YRERDSAD", "antigen binding call": "no binding"},
      {"variant": "YRERGSAD", "antigen binding call": "binds"},
      {"variant": "FRERGSAD", "antigen binding call": "binds"},
      {"variant": "YRERGAAD", "antigen binding call": "binds"},
      {"variant": "YAEGDAAD", "antigen binding call": "no binding"},
      {"variant": "VRERGSAD", "antigen binding call": "binds"}
    ]}
  ]
}
